The nature of experiment [1]: qHTS assay to identify small molecule antagonists of the thyroid receptor (TR) signaling pathway - cell viability counter screen (AID 743064). Note: nearly all actives have a fitted effect of over 50% in size. In short, it runs like this: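 In rat pituitary GH3.TRE-Luc reporter cells co-exposed to compound and 1 nM T3 for 23.5 h, cytotoxicity was assessed with CellTiter-Fluor in the same wells, read by fluorescence.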
In general terms: qHTS replaces the single test concentration by a dilution series.

Experiment [2] can be described thus: qHTS assay to identify small molecule antagonists of the thyroid receptor (TR) signaling pathway (AID 743065). Note: nearly all actives have a fitted effect of over 55% in size. Note: potency is the fitted concentration of half-maximal effect. In a few lines: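 GH3.TRE-Luc rat pituitary cells (two TREs driving luciferase) were dosed with compound, then stimulated with 1 nM T3 (final) for 23.5 h at 37 C. ONE-Glo luminescence was the read-out, with CellTiter-Fluor fluorescence as the cytotoxicity counter-screen.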

In experiment [3] the test system is thyroid hormone receptor (rat, GH3 cells). Briefly: qHTS assay to identify small molecule agonists of the thyroid receptor (TR) signaling pathway (AID 743066; calls by dose curve).
Experiment [4] has as its target Estrogen receptor (Homo sapiens) (UniProt P03372). Briefly: qHTS assay to identify small molecule antagonists of the estrogen receptor alpha (ER-alpha) signaling pathway (AID 743069; active = well fitted curve in the direction sought with a large enough effect in the signal ratio in the repeat runs, not every such curve was filed as active; the % refers to the signal ratio). In a few lines: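 In this cell-based reporter format, GripTite HEK293 cells harbouring ER-alpha-UAS-bla were grown overnight with 2% charcoal-stripped FBS, dosed with DMSO-dissolved compounds, then challenged with 17beta-estradiol. After 18 hr at 37C, beta-lactamase activity was detected by FRET fluorescence.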

The nature of experiment [5]: qHTS assay to identify small molecule antagonists of the estrogen receptor alpha (ER-alpha) signaling pathway - cell viability counter screen (AID 743074; calls by dose curve; note: nearly all actives have a fitted effect of over 45% in size).
The target in experiment [6] is Estrogen receptor (Homo sapiens) (UniProt P03372). Briefly: qHTS assay to identify small molecule agonists of the estrogen receptor alpha (ER-alpha) signaling pathway (AID 743075; calls by dose curve).
Estrogen receptor (Homo sapiens), sequence (P03372 whole entry, looked up): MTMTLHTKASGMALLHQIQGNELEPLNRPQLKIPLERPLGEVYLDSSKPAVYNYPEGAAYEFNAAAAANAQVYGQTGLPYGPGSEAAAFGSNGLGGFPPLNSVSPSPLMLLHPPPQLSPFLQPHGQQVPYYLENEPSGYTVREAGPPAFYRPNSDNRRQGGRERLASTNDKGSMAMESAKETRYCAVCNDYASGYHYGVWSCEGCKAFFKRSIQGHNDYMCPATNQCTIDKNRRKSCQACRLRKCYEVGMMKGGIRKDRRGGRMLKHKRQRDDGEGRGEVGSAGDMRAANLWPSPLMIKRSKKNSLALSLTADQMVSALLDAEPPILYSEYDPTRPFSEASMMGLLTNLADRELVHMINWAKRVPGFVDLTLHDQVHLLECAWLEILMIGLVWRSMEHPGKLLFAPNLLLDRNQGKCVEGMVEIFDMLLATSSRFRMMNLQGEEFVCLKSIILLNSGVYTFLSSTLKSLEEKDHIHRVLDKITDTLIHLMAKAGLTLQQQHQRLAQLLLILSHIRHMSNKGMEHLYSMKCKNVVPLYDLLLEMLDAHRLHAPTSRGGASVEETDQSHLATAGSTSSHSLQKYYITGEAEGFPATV
The target is the same in experiment [7]. Briefly: qHTS assay to identify small molecule agonists of the estrogen receptor alpha (ER-alpha) signaling pathway using the BG1 cell line (AID 743079). Note: nearly all actives have a fitted effect of over 20% in size.
A short description of experiment [8]: qHTS assay to identify small molecule antagonists of the estrogen receptor alpha (ER-alpha) signaling pathway using the BG1 cell line (AID 743080; calls by dose curve;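 note: BG1 cells stimulated with 17beta-estradiol alongside compound; series mostly up to about 70 µM; nearly all actives have a fitted effect of over 25% in size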). In short, it runs like this: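 BG1-Luc-4E2 cells (endogenous full-length ER-alpha, 4xERE luciferase) hormone-starved 5 days in charcoal-stripped FBS, plated 4,000/well for 24 h, then compound plus 17beta-estradiol for 21.5 h at 37 C; ONE-Glo luminescence read.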

Experiment [9] in a line: qHTS assay to identify small molecule antagonists of the estrogen receptor alpha (ER-alpha) signaling pathway using the BG1 cell line - cell viability counter screen (AID 743081).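 Note: compound given together with 17beta-estradiol as the ER stimulus; series mostly up to about 70 µM; nearly all actives have a fitted effect of over 45% in size.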
The target in the next experiment is Aromatase (Homo sapiens) (UniProt P11511). The experiment can be described thus: qHTS assay to identify aromatase inhibitors (AID 743083). Note: series mostly up to about 70 µM; nearly all actives have a fitted effect of over 55% in size.
Aromatase (Homo sapiens), sequence (P11511 whole entry, looked up): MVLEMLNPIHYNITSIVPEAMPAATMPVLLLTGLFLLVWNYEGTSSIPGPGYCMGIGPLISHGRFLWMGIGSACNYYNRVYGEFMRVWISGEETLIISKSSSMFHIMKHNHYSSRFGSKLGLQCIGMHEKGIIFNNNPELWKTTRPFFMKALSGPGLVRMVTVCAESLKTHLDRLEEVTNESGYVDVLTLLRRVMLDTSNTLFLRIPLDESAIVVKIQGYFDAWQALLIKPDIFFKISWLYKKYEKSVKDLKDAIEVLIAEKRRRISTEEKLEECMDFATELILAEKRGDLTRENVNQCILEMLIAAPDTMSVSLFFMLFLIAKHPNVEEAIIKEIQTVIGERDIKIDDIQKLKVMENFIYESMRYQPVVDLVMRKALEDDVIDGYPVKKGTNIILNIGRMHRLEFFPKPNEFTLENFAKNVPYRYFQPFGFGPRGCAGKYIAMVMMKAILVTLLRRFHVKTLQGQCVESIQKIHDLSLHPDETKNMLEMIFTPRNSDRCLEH
Experiment [10] is described as follows: qHTS assay to identify aromatase inhibitors - cell viability counter screen (AID 743084).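 Note: cells stimulated with testosterone during compound exposure; nearly all actives have a fitted effect of over 55% in size.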
Experiment [11] can be described thus: qHTS assay to identify small molecule that activate the aryl hydrocarbon receptor (AhR) signaling pathway - cell viability counter screen (AID 743086).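 Note: HepG2 liver cells carrying the AhR DRE luciferase reporter; series mostly up to about 70 µM; nearly all actives have a fitted effect of over 45% in size.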 In a few lines:
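HepG2-AhR-luc (HG2L7.5c1) cells, 4000/well, treated 24 h at 37 C with compound; viability measured as CellTiter-Fluor fluorescence after 30 min in the same wells as the luciferase read.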

The target of experiment [12] is Peroxisome proliferator-activated receptor gamma (Homo sapiens) (UniProt P37231). The experiment can be described thus: qHTS assay to identify small molecule agonists of the peroxisome proliferator-activated receptor gamma (PPARg) signaling pathway (AID 743094; active = well fitted activation curve with a large enough effect in the signal ratio in the repeat runs, not every such curve was filed as active; the % refers to the signal ratio). In short, it runs like this: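 Cell-based bla reporter, HEK293H background, PPARg-driven UAS. Pre-incubation 5 h, 37C, 5% CO2. Compound 17 h, 37C. Substrate 1 h RT; fluorescence.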
Peroxisome proliferator-activated receptor gamma (Homo sapiens), sequence (P37231 whole entry, looked up): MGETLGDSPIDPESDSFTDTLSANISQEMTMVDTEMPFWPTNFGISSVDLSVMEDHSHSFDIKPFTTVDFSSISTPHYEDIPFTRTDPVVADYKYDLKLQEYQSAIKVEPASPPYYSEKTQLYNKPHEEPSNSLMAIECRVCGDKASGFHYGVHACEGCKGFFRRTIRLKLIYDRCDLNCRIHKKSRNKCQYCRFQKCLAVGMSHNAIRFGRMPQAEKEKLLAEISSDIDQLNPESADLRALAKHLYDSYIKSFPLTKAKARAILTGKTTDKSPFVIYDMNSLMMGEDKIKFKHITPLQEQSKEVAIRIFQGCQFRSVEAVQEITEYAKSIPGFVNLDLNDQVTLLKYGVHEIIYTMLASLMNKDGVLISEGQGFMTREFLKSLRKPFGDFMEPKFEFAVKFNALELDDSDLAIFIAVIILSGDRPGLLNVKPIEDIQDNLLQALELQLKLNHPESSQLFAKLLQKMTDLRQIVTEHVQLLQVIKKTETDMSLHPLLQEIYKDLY

Experiment [13] has the same target. Briefly: qHTS assay to identify small molecule antagonists of the peroxisome proliferator-activated receptor gamma (PPARg) signaling pathway (AID 743191; calls by dose curve; note: series mostly up to about 63 µM; nearly all actives have a fitted effect of over 30% in size). In short, it runs like this:
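GeneBLAzer PPARg UAS-bla HEK293H cells, 5 h post-plating, exposed to compounds 17 h at 37C. LiveBLAzer B/G FRET substrate added for 1 h at room temperature; beta-lactamase reporter read by fluorescence intensity.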

Experiment [14] in a line: qHTS assay to identify small molecule antagonists of the peroxisome proliferator-activated receptor gamma (PPARg) signaling pathway - cell viability counter screen (AID 743194). Note: nearly all actives have a fitted effect of over 55% in size. In a few lines:
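Cytotoxicity counter screen in PPARg-bla HEK293H cells, same wells as reporter assay. Compounds plus 50 nM rosiglitazone (final) for 17 h at 37 C, then viability read by CellTiter-Glo luminescence.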

Experiment [15] in a line: qHTS assay for small molecule agonists of the antioxidant response element (ARE) signaling pathway (AID 743202; active = well fitted activation curve with a large enough effect in the signal ratio in the repeat runs, not every such curve was filed as active; the % refers to the signal ratio; note: potency is the fitted concentration of half-maximal effect). In a few lines: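 HepG2 ARE-bla cells; 16 h treatment at 37 C; FRET-based beta-lactamase fluorescence read after 2 h substrate incubation at room temperature.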
Experiment [16] can be described thus: qHTS assay for small molecule agonists of the antioxidant response element (ARE) signaling pathway - cell viability counter screen (AID 743203; calls by dose curve; note: nearly all actives have a fitted effect of over 55% in size). In a few lines:
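Measured in the same wells as the beta-lactamase ARE reporter, this read-out is CellTiter-Glo luminescence from HepG2 ARE-bla cells given compounds for 16 hrs.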

Experiment [17] can be described thus: qHTS assay for small molecule activators of the heat shock response signaling pathway - cell viability counter screen (AID 743209). Note: nearly all actives have a fitted effect of over 50% in size. In a few lines:
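Same-well multiplex: after 2.5 h room-temperature incubation with LiveBLAzer B/G substrate and fluorescence reading, CellTiter-Glo reagent was added to HSE-bla HeLa cells that had received compound for 5 h at 37 C; luminescence read after 30 min.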

Experiment [18] can be described thus: qHTS assay for small molecule activators of the heat shock response signaling pathway (AID 743210; active = well fitted activation curve with a large enough effect in the signal ratio in the repeat runs, with a control signal flat, not every such curve was filed as active; the % refers to the signal ratio;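 note: HeLa cells with beta-lactamase reporter driven by heat shock elements; series mostly up to about 63 µM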). In a few lines: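 Following overnight attachment, HSE-bla HeLa cells received test compounds for 5 h at 37 C; beta-lactamase activity was then detected via FRET substrate fluorescence.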
In experiment [19] the target is Aryl hydrocarbon receptor (Homo sapiens) (UniProt P35869). Briefly: qHTS assay to identify small molecule that activate the aryl hydrocarbon receptor (AhR) signaling pathway (AID 743085).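 Note: HG2L7.5c1 human HepG2 liver cells with stably integrated DRE-driven firefly reporter; series mostly up to about 70 µM; nearly all actives have a fitted effect of over 15% in size.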 In a few lines:
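AhR agonist activity is inferred from enhanced light output of a DRE-controlled firefly luciferase reporter in HepG2 cells, measured with ONE-Glo following 24 h treatment at 37C.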

The structures appear in SMILES notation. Values joined by “and” are separate entries in the source; they are usually repeats but may differ in a detail not shown here. Equal entries are not always repeated. Results filed as inconclusive are left out. Active and inactive are the calls of the source. Unless noted, calls come from the whole dose curve; as a rule, active = well fitted curve in the direction sought with a large enough effect in the repeat runs; inconclusive = weak or mixed curves; inactive = no such curve, though single readings can be large; an effect the other way counts as inactive or inconclusive.

Aryl hydrocarbon receptor (Homo sapiens), sequence (P35869 whole entry, looked up): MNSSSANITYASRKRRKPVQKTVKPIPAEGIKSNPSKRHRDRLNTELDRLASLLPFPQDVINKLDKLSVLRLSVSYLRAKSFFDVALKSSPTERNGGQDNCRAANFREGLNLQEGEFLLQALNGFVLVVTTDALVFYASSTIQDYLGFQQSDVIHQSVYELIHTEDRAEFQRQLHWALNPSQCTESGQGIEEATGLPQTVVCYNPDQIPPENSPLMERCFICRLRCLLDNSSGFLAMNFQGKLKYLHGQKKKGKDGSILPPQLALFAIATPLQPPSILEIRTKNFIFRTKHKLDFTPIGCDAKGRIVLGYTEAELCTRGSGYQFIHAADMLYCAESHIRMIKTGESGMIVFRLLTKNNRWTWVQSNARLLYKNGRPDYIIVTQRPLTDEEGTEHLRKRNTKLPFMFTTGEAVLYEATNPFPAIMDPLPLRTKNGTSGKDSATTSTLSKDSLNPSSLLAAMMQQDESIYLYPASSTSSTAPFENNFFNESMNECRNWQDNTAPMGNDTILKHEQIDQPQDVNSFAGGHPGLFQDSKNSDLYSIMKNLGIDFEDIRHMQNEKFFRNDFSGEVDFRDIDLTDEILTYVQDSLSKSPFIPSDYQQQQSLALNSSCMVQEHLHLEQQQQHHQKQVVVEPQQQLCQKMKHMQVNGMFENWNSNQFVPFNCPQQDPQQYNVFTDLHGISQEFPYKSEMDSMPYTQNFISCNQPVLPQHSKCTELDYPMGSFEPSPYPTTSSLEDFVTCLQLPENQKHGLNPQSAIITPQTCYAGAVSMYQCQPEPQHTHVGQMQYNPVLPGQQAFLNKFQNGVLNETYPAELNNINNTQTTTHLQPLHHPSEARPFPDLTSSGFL

Take `CCn1cc(C(=O)O)c(=O)c2ccc(C)nc21`: the Potency result in experiment [1], in experiment [2], in [4], in experiment [6], in experiment [7] and in experiment [8] was “inactive” throughout. Moreover, the Potency entry (in [9]; with Aromatase (Homo sapiens); in experiment [10]; in experiment [11]; in [12]; in experiment [13]) was “inactive” each time. Moreover, the Potency entry in [14], in [15] and in experiment [16] was “inactive” throughout. The molecule was called inactive in experiment [3], in experiment [5], in [17] and in [18].
For the molecule `Oc1cccc(O)c1`, the Potency result in experiment [1], in experiment [2], in experiment [4], in experiment [6], in experiment [7] and in [8] was “inactive” throughout. The Potency result (in experiment [9]; with Aromatase (Homo sapiens); in experiment [10]; in experiment [11]; in experiment [12]; in experiment [13]) was “inactive” in each case. In addition, the Potency result in experiment [14], in [15] and in experiment [16] was “inactive” each time. The outcome in experiment [3], in experiment [5], in experiment [17] and in experiment [18] was inactive.
Consider `CCN1CCCC1=O`, for which the Potency result in [1], in experiment [2], in [4], in experiment [6], in experiment [7] and in [8] was “inactive” in each case. Besides, the Potency entry (in [9]; with Aromatase (Homo sapiens); in experiment [10]; in experiment [11]; in experiment [12]; in [13]) was “inactive” each time. Moreover, the Potency result in [14], in experiment [15] and in experiment [16] was “inactive” throughout. For the same molecule, the molecule was called inactive in [3], in experiment [5], in [17] and in experiment [18].
On to `NC(N)=NC(N)=NCCc1ccccc1`, for which the Potency entry (in [1]; in experiment [4]; in [6]; in experiment [9]; with Aromatase (Homo sapiens); in [10]) was “inactive” throughout. Besides, the Potency entry in experiment [11], in experiment [12], in experiment [13], in experiment [14] and in [16] was “inactive” each time. Moreover, the Potency was 60.8 µM (active) in [2]; 6.08 µM (active) and 6.68 µM (active) in [15]. Moreover, the call in experiment [3], in [5], in [17] and in experiment [18] was inactive.
Take `COc1cc(C=O)ccc1O`: the Potency result in experiment [1], in [2], in experiment [6], in experiment [7], in [8] and in experiment [9] was “inactive” in each case. The Potency entry (in the experiment with Aromatase (Homo sapiens); in experiment [10]; in experiment [11]; in experiment [12]; in [13]; in experiment [14]) was “inactive” throughout. Besides, the Potency entry in [15] and in experiment [16] was “inactive” in each case. In addition, the molecule was classed as inactive in experiment [3], in experiment [5] and in experiment [17].
Take `OC[C@@H](O)[C@@H](O)[C@H](O)[C@H](O)CO`: the Potency result in experiment [1], in [2], in experiment [4], in [6], in [7] and in experiment [8] was “inactive” each time. The Potency result (in [9]; with Aromatase (Homo sapiens); in experiment [10]; in experiment [11]; in [12]; in [13]) was “inactive” in each case. For the same molecule, the Potency result in [14], in [15] and in experiment [16] was “inactive” throughout. Further, the call in [3], in experiment [5], in experiment [17] and in [18] was inactive.
In the case of `Cc1c(N(C)CS(=O)(=O)O)c(=O)n(-c2ccccc2)n1C`, the Potency result (in [1]; in experiment [2]; in [9]; with Aromatase (Homo sapiens); in [10]; in experiment [19]) was “inactive” throughout. Besides, the Potency result in experiment [11], in [12], in [13], in [14], in experiment [15] and in experiment [16] was “inactive” in each case. The call in experiment [3], in experiment [5], in experiment [17] and in experiment [18] was inactive.

The values above are taken from PubChem BioAssay (Tox21).
